Screening results from PubChem BioAssay.
Cruzain inh Det: blocks cruzain activity in presence of Triton detergent | P25779 | purified cruzain, Z-FR-AMC fluorescence, 0.01% Triton | Potency, µM, without a hit: max response, negative = inhibition, hits mostly inhibitors | hit rate 0.43% among 200,000 | AID 1478;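 also: plate controls were neutral wells for no effect and buffer without enzyme for full effect; nearly all actives have a fitted effect of over 40% in size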
Target sequence (P25779 123-467 limits assumed): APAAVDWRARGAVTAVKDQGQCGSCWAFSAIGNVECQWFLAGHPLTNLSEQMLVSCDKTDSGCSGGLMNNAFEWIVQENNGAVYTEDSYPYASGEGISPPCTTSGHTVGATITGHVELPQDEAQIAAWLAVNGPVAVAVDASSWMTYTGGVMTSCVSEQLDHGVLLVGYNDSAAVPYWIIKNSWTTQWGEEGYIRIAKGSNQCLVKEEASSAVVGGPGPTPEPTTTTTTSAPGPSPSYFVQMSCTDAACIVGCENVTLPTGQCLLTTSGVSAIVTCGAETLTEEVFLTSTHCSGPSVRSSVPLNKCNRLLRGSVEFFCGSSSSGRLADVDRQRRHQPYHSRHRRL
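Detergent-containing arm of a paired screen for aggregation-based inhibition: 0.01% Triton X-100 present. Cruzain at 1.5 nM cleaved 2 uM Z-FR-AMC at pH 5.5 with 5 mM DTT; AMC fluorescence gain over 60 s measured activity.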
Cruzain noTriton: inhibitors of Trypanosoma cruzi cruzain without detergent. purified cruzain, Z-FR-AMC fluorescence, no detergent. P25779. Potency, µM, for inactives: max response, negative = inhibition, usual class: inhibitors. hit rate 2.3% among 200,000;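 also: plate controls were enzyme without inhibitor for no effect and buffer without enzyme for full effect; nearly all actives have a fitted effect of over 40% in size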
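Purified cruzain at 1.5 nM, pre-incubated 15 min with compound at room temperature in 100 mM sodium acetate pH 5.5, 5 mM DTT, 0.00005% Triton X-100. Reaction started with 2 uM Z-FR-AMC; AMC fluorescence increase over 60 s gives rate.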
An asterisk follows results filed as active; ? = inconclusive. Compounds with a hit are over-represented: about 2.4% of the library has one in this group of screens. Calls follow the shape of the dose curve; as a rule, active = well fitted curve in the direction sought with a large enough effect; inconclusive = small, poorly fitted or top-dose-only effect, or another doubt; inactive = no such curve, though single readings can be large; an effect the other way counts as inactive or inconclusive. Potency is read from the fitted curve at half-maximal effect.

SMILES	Cruzain inh Det	Cruzain noTriton
O=C(CSc1nc2ccccc2c(=O)n1Cc1ccco1)NCc1ccco1	-6%	-27%
Cc1noc(C)c1S(=O)(=O)NCCc1csc2nc(-c3ccc(Cl)cc3)nn12	-7%	?
COc1ccc(Nc2cc(C(=O)NCc3ccccc3OC)c3ccccc3n2)cc1	-10%	11%
Cc1c(Cl)cccc1-c1ccc(CNCCSc2nnnn2-c2ccccc2)o1	13µM*	7.9µM*
C[C@H]1[C@H](C)CC[C@]2(C(=O)O)CC[C@]3(C)C(=CC[C@H]4[C@]3(C)C[C@@H](O)C3[C@](C)(CO)[C@H](O)[C@@H](O)C[C@]34C)[C@H]12 (some centres not stated)	-3%	?
CC(=O)c1c(C)[nH]c(C(=O)OCC(=O)Nc2cc(S(=O)(=O)N3CCCC3)ccc2Cl)c1C	-5%	-2%
CCn1c(=O)cc(SCC(=O)NCc2ccccc2OC)c2ccccc21	4%	-16%
O=C(CCN1CCCCC1)c1ccc2c(c1)OCCO2	-14%	-26%
COc1ccccc1CNc1ccc(-c2nc(-c3ccncc3)no2)cc1[N+](=O)[O-]	-3%	-8%
CCCc1cc(=O)oc2c(CN3CCCC3)c(O)c(Cl)cc12	32µM*	?
Cc1[nH]n(-c2ncc(-c3ccccc3)s2)c(=O)c1C(c1ccc(Br)cc1)C(C#N)C#N (configuration not stated)	?	13µM*
Cc1ccc(-n2ncc3c(N4CCC(Cc5ccccc5)CC4)ncnc32)cc1	0%	9%
CCCCNc1cc(C)nc(NCc2ccccc2)n1	4%	5%
CCCCCCSc1nc(N)c2c3c(sc2n1)CCCC3C (configuration not stated)	-5%	-26%
O=C(COc1ccc(Cl)cc1)Nc1nc(-c2ccc(S(=O)(=O)N3CCOCC3)cc2)cs1	-2%	?
O=C(/C(=C(\[O-])c1ccccc1)[n+]1ccc2ccccc2c1)c1ccccc1	-2%	?
CCN(CC)S(=O)(=O)c1ccc(N2CCCCC2)c(NC(=O)/C(C#N)=C/c2ccc(OC)cc2)c1	-7%	10µM*
O=C(N/N=C/C(Br)=C/c1ccccc1)c1n[nH]c2c1CCC2	-7%	16µM*
COc1ccc(C)cc1NC(=O)c1ccc(N(C)S(C)(=O)=O)cc1	-9%	-5%
CCC(=O)Nc1ccc(CC)cc1-c1nc2ccccc2n(CC(=O)Nc2cccc(Cl)c2)c1=O	-1%	-12%
CCc1ccccc1NC(=O)Cn1c(=O)n(CCCS(=O)(=O)C2CCCCC2)c(=O)c2ccccc21	4%	-13%
O=c1[nH]c2cc(Br)cnc2nc1/C=C(\O)c1ccc(F)cc1	4%	25µM*
C=CCSc1nc2sc(-c3ccccc3)cc2c(=O)n1N	-5%	32µM*
Cc1ccc2c(=O)cc(C(=O)Nc3c(C(=O)c4ccccc4)oc4ccccc34)oc2c1C	-1%	-7%
O=C(Cc1ccccc1)Nc1c(C(=O)Nc2ccccc2F)oc2ccccc12	-1%	16%
SMILES	Cruzain inh Det	Cruzain noTriton
O=C(CNc1ccccc1)N/N=C/c1cn(-c2ccccc2)nc1-c1ccccc1	-6%	25µM*
Oc1ccc(Nc2nc(NCC3CCCO3)c3ccccc3n2)cc1 (configuration not stated)	-25%	-27%
COc1ccc(OC)c(NC(=O)COC(=O)CNC(=O)c2ccc(OC)c(OC)c2)c1	-1%	2%
FC(F)(F)c1ccc(C2[C@H]3CN(Cc4ccc(-c5ccccc5)cc4)[C@H](c4ccccc4)C34CC2(c2ccccc2)C4)cc1 (some centres not stated)	3%	13µM*
Nc1nc(SCC(=O)Nc2ccc3c(c2)CCC3)n[nH]1	-2%	-17%
COc1ccc(-c2csc(NC(=O)c3cc(-c4cccs4)nc4ccccc34)n2)c(OC)c1	2%	5µM*
CCOC(=O)c1[nH]c2ccccc2c1NC(=O)c1ccccc1OC	-8%	4%
O=C(NCc1ccccc1Cl)c1cc2cccc3c2n1CCS3	-3%	?
CC(c1ccccc1)N1CCn2c(nc3cc(NC(=O)c4cccs4)ccc32)C1 (configuration not stated)	-4%	32µM*
COc1ccc(/C=N/NC(=O)COc2ccccc2-c2ccccc2)cc1	-6%	7%
O=C(/C(=C(/[O-])c1ccccc1)[n+]1ccccc1)c1ccc([N+](=O)[O-])cc1	-5%	-19%
O=C(Cn1c2ccccc2c(=O)c2ccccc21)N/N=C/c1cc([N+](=O)[O-])ccc1N1CCCCC1	0%	10µM*
CC1=C(C(=O)Nc2ccc(Cl)cc2)C(c2ccccc2)n2ncc(C(=O)Nc3ccccc3)c2N1 (configuration not stated)	-10%	?
CCC(=O)N1CCc2cc(CNS(=O)(=O)c3cc(Cl)ccc3OC)ccc21	0%	14%
O=C(Nc1nc2c(F)cc(F)cc2s1)c1ccc(S(=O)(=O)N2CCc3ccccc32)cc1	-1%	-17%
COc1ccc(C2=CSC(/N=C/c3ccc(F)cc3)=NN2)cc1	-4%	13µM*
O=C1C2C3c4ccccc4C(c4ccccc43)C2C(=O)N1c1nc(-c2ccccc2)cs1 (configuration not stated)	-3%	?
CCC(CC)C(=O)N1CCc2cc(OC)c(OC)cc2C1COc1ccccc1OC (configuration not stated)	0%	27%
Cc1ccc2nc(-c3ccc(NC(=O)COC(=O)c4ccc([N+](=O)[O-])o4)cc3)sc2c1	-6%	16µM*
Oc1[nH]c(=S)sc1/C=C1\C(c2ccccc2)=Nc2ccccc21	-9%	25µM*
Cc1ccc(-n2nc3c(N4CCCC(C(=O)NCc5ccccc5C)C4)nnc(C)c3c2C)cc1 (configuration not stated)	0%	20%
O=C1CSC(c2cn(-c3ccccc3)nc2-c2cc3ccccc3o2)N1Cc1ccccc1 (configuration not stated)	4%	?
COc1ccc(C2CC(=O)c3cc(-c4nc(-c5cccc([N+](=O)[O-])c5)cs4)c(=O)n(-c4ccccc4)c3C2)cc1 (configuration not stated)	0%	-4%
O=c1c(O)cc(C2Oc3cc(O)cc(O)c3CC2O)cc2c(C3Oc4cc(O)cc(O)c4CC3O)cc(O)c(O)c12 (configuration not stated)	25µM*	-22%
Cc1ccc(N=Cc2nc(/C=C/c3cccc([N+](=O)[O-])c3)oc2O)cc1	4%	5µM*
SMILES	Cruzain inh Det	Cruzain noTriton
Cc1ccc2nc(/C(C#N)=C/c3ccc(-c4cccc(Cl)c4)o3)[nH]c2c1	?	13µM*
COc1ccc2[nH]cc(CCN=C(NC(=O)c3ccccc3F)Nc3nc(C)cc(C)n3)c2c1	1%	0%
COc1ccc(-c2csc3nc(-c4cccnc4)nc(Cl)c23)cc1OC	13µM*	-13%
CCCCN(C)CCNC(=O)c1c(C)oc2ncnc(N3CCOCC3)c12	-1%	-11%
Cc1cc2oc(=O)cc(CN3CCc4ccccc43)c2cc1Cl	-4%	?
Cc1cccc(C2=NN(c3ccccc3)[C@@H](C(=O)N3CCOC3=O)[C@@H]2c2ccccc2)c1	-2%	?
COc1ccc(N2CCN(C(CNC(=O)C(=O)NCc3cccnc3)c3cccnc3)CC2)cc1 (configuration not stated)	4%	?
Cc1[nH]c2ccccc2c1/C=N/Nc1ccc([N+](=O)[O-])cc1S(=O)(=O)Nc1ccc(Cl)cc1	5%	5µM*
Cc1c(Cl)cccc1NC(=O)CSc1nc(=O)n(CCN2CCOCC2)c2c1CCC2	-1%	-11%
Nc1cccc(-c2nc3ccc(N)cc3s2)c1	-22%	-1%
Cc1ccc(-c2csc(NC(=O)C3CCN(S(=O)(=O)c4cccs4)CC3)n2)cc1	-4%	?
CC1CCC(NC(=O)C2(C)Cc3ccccc3C(=O)N2Cc2ccc(F)cc2)CC1 (configuration not stated)	-2%	4%
O=C(NCCc1ccccc1)c1cccc(Br)n1	0%	?
Brc1ccc(C2=N[C@@H](Cc3ccccc3)CO2)cc1	0%	6%
CC(/C=C/c1ccc(N(C)C)cc1)=N/N=C1/NC(=O)CC(C(=O)Nc2ccc(Cl)cc2)S1 (configuration not stated)	-16%	?
COc1ccc(OC)c(C(=O)c2c(N)c(-c3nc(-c4ccc(C)c(C)c4)cs3)c3ccccn23)c1	-2%	-6%
CCOC(=O)c1ccc(N2CCN(c3cccc(Cl)c3)CC2)c(NC(=O)Nc2ccc(Cl)cc2)c1	1%	4µM*
O=C(CNC(=O)c1ccc(Cl)cc1)OCc1nc2ccccc2s1	14µM*	16µM*
COc1ccc(C(=O)n2nc(-c3ccco3)nc2NCc2cccs2)cc1	-8%	-5%
c1ccc(-c2ccc(C3=Nn4c(nnc4-c4cc(-c5ccccc5)n[nH]4)SC3)cc2)cc1	1%	3.2µM*
